Experimental data published in PubChem BioAssay (NCI).
This is part of a sample that, as a whole, favours compounds with a hit. Of some 79,000 tested, about 15% had one in any assay. Active and inactive are the calls of the source. No stated cut-off is given here; in the data, active means growth inhibition above about 70%; inactive means the rest.

Tests used:
[1] = NCI Yeast Anticancer Drug Screen. Data for the rad50 strain (AID 155);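 further: 0% = growth of vehicle-only cultures of the same strain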; settings: S. cerevisiae rad50 strain growth inhibition; at 50.0 µM; stronger effect = higher value
Method in brief: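 Vehicle-treated cultures provide the reference for the growth inhibition reported for compound-exposed, repair-deficient yeast.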

[2] = NCI Yeast Anticancer Drug Screen. Data for the mec2-1 strain (AID 157); settings: S. cerevisiae mec2-1 strain, at 50.0 µM, stronger effect = higher value
Method in brief: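 Vehicle-treated cultures served as reference for growth inhibition of compound-exposed mec2-1 yeast.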

[3] = NCI Yeast Anticancer Drug Screen. Data for the sgs1 mgt1 strain (AID 161);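 further: 0% = growth of cultures given vehicle only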; settings: S. cerevisiae sgs1 mgt1 strain, at 50.0 µM, stronger effect = higher value
Method in brief: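 Read-out: growth inhibition vs vehicle controls. Cells: mutant yeast strain deficient in DNA damage repair.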

[4] = NCI Yeast Anticancer Drug Screen. Data for the cln2 rad14 strain (AID 165);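 further: 0% = growth equal to vehicle treated cultures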; settings: S. cerevisiae cln2 rad14 strain, at 50.0 µM, stronger effect = higher value
Method in brief: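 Each compound was tested on cln2 rad14 yeast. Inhibition of growth was calculated against vehicle-exposed controls.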

[5] = NCI Yeast Anticancer Drug Screen. Data for the bub3 strain (AID 167); settings: S. cerevisiae bub3 mutant strain, at 50.0 µM, stronger effect = higher value
Method in brief: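 Mutant yeast screening strain plus compound; vehicle-treated cultures serve as the 0% inhibition reference.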

[6] = NCI Yeast Anticancer Drug Screen. Data for the mlh1 rad18 strain (AID 175); settings: S. cerevisiae mlh1 rad18 strain growth inhibition; at 50.0 µM; stronger effect = higher value
Method in brief: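 Vehicle-treated cultures served as the reference for growth inhibition in a yeast strain carrying DNA damage repair alterations exposed to each compound.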

Measured: growth inhibition

NC(=O)NN/C=C(/C=Nc1ccccc1)[N+](=O)[O-]
inactive: [1] 17.4% | [2] 7.35% | [3] 1.2% | [4] 5.35% | [5] 6.55% | [6] 0.95%

CC(=O)N1C(=O)C2(Nc3cccnc3N2)c2ccccc21 (configuration not stated)
inactive: [1] -4.85% | [2] 16.4% | [3] -1.8% | [4] -1.35% | [5] -0.95% | [6] -16.1%

CCC(C)C1CCCCC1 (configuration not stated)
inactive: [1] -13% | [2] -15.9% | [3] -3.35% | [4] 3.85% | [5] -12.8% | [6] 0.75%

Cc1cc(S(=O)(=O)Nc2n[nH]c(-c3ccc(Cl)cc3)n2)c(SSc2cc(Cl)c(C)cc2S(=O)(=O)Nc2n[nH]c(-c3ccc(Cl)cc3)n2)cc1Cl
inactive: [1] 34.5% | [2] 15.2% | [3] 27.8% | [4] 34.7% | [5] 30.6% | [6] 32.2%

C1CCC2(CC1)CCCO2
inactive: [1] -6.3% | [2] 6.2% | [3] -0.9% | [4] 10.5% | [5] 23.6% | [6] 19.4%

Nc1ccc2c(c1)Cc1c-2cc(Br)c(N)c1Br
inactive: [1] 4.95% | [2] -6.85% | [3] 9.5% | [4] -39.2% | [5] 1.9% | [6] -6.75%

Cc1ccc(N=C2C(=Nc3ccc(C)cc3)N(c3ccc(C)cc3)C(=S)N2C(=O)c2ccccc2)cc1
inactive: [1] -5.4% | [2] -27.1% | [3] 7.9% | [4] 26.3% | [5] -29.6% | [6] -13.1%

CN(c1ccc(Cl)cc1)S(=O)(=O)c1ccc([N+](=O)[O-])cc1
inactive: [1] -13.2% | [2] -23.5% | [3] 23.4% | [4] 32.4% | [5] 38% | [6] -5.9%

COC(=O)C1C(=O)CC(C)(O)C(C(=O)OC)C1c1ccc(N(C)C)cc1 (configuration not stated)
inactive: [1] -10.5% | [2] 19.9% | [3] 7.7% | [4] 53% | [5] 15.1% | [6] -25.4%

NC(=O)Cn1c(=O)[nH]c(=O)c2[nH]cnc21
inactive: [1] -16.9% | [2] -2.1% | [3] -10.3% | [4] 5.4% | [5] -0.4% | [6] 6.85%

CSc1ccccc1C1CCCCCC1O (configuration not stated)
inactive: [1] 11% | [2] 12.8% | [3] 5.65% | [4] 12.8% | [5] -30.6% | [6] 10.1%

O=C(CCN1CCCCC1)Nc1ccc2sc3ccccc3c(=O)c2n1
inactive: [1] 51.9% | [2] -19.7% | [3] -0.6% | [4] 9.1% | [5] 11.1% | [6] 10.7%

O=S(O)CCCCCSSSCCCCCS(=O)O
inactive: [1] 8.2% | [2] 8.8% | [3] -2.8% | [4] -10.4% | [5] 9.05% | [6] 44.7%

CCCC(=O)N[C@H]1C[C@H]2CC[C@@]1(C)C2(C)C
inactive: [1] -31.6% | [2] -27.4% | [3] -15.1% | [4] 11.2% | [5] 10.3% | [6] -1.75%

O=C(OCc1ccccc1)C1CC1 (tested in a mixture with another compound)
inactive: [1] 12.1% | [2] 14.8% | [3] 15.4% | [4] 6.1% | [5] 20.8% | [6] 25.2%

Cc1cccc(Cl)c1NC(=O)CN(C)C
inactive: [1] 21.4% | [2] -0.55% | [3] 17.7% | [4] 10.4% | [5] 19.6% | [6] 24.7%

NC(=S)N/N=C/c1ccc2c(c1)OCO2
inactive: [1] 1.55% | [2] 25.8% | [3] 9% | [4] 47.4% | [5] 22.9% | [6] 13.1%

CC(=O)CC(C)=NCCCCN=C(C)CC(C)=O
inactive: [1] -12.6% | [2] -29.1% | [3] 5.55% | [4] 5.35% | [5] -25.2% | [6] -17.3%

N#Cc1cnn2ccn(C3OC(CO)C(O)C3O)c12 (configuration not stated)
inactive: [1] -42.8% | [2] -14.2% | [3] -18.9% | [4] -22.6% | [5] -5.45% | [6] 14.9%

CCCCNC(=O)c1ccccc1N
inactive: [1] -20.2% | [2] -6.15% | [3] -30.7% | [4] -8% | [5] -16% | [6] -22.4%

CC1CCOCO1 (configuration not stated)
inactive: [1] -3.3% | [2] 0.1% | [3] -1.05% | [4] 1.75% | [5] 13.1% | [6] -9.2%

CCOc1ccc(NC(C)=O)c([N+](=O)[O-])c1
inactive: [1] -7.05% | [2] -1.25% | [3] 21% | [4] 9.45% | [5] -3.35% | [6] 2.55%

CCCCNC(=O)CSc1cc(Cl)c(Cl)cc1Cl
inactive: [1] 15.2% | [2] 9.1% | [3] 16.6% | [4] 19.1% | [5] 25.6% | [6] 13.2%

Oc1ccc2ccccc2c1-c1c(OC(c2ccccc2)c2ccccc2)ccc2ccccc12
inactive: [1] 5.9% | [2] -19.2% | [3] 0.2% | [4] -29.4% | [5] -4.65% | [6] -13.1%

CCCCCCCCCCCCCC(=O)CC
inactive: [1] 56.3% | [2] -3.35% | [3] 17.9% | [4] 19.1% | [5] 12.4% | [6] 21.9%

Nc1nc(/C=C(/O)c2ccccc2)c2ncn(C3OC(CO)C(O)C3O)c2n1 (configuration not stated)
inactive: [1] 25.3% | [2] -6.25% | [3] 13.4% | [4] -4.7% | [5] 11.2% | [6] -17.8%

Cc1cc(=O)[nH]c(Nc2nc3ccccc3[nH]2)n1
inactive: [1] 1.1% | [2] -0.75% | [3] 6.7% | [4] 20.8% | [5] -1.4% | [6] 5.9%

COc1cccc(C(=O)NCCNCCNC(=O)c2cccc(OC)c2OC)c1OC
inactive: [1] -0.8% | [2] 0.7% | [3] -3.95% | [4] -6.6% | [5] -1.75% | [6] -2.35%

CCOC(=O)/C(C#N)=C/c1c(-c2ccccc2)nn2ccccc12
inactive: [1] 42.6% | [2] 26.6% | [3] 28.1% | [4] -2.4% | [5] -7.7% | [6] 20.6%

OC(Cc1ccccc1)CN1CCN(c2ccccc2)CC1 (configuration not stated)
inactive: [1] 10.4% | [2] 4% | [3] 8% | [4] 17.1% | [5] 8.05% | [6] 4.05%

CCC(CC)(Cc1ccccc1)C(=O)O
inactive: [1] 9.65% | [2] -17.7% | [3] 12.7% | [4] 1.65% | [5] 11.7% | [6] 36.4%

CC(NC(=O)OCc1ccccc1)NC(=O)C(CC(=O)OC(C)(C)C)NC(=O)OC(C)(C)C (configuration not stated)
inactive: [1] -26.6% | [2] -40.5% | [3] -24.9% | [4] -7.3% | [5] -30.8% | [6] -29.3%

CCc1ccc(C(=O)CN2CCCc3ccccc32)cc1
inactive: [1] -13.4% | [2] 0.7% | [3] -6.55% | [4] -17.2% | [5] 1.95% | [6] -13.8%

COc1ccccc1NC=O
inactive: [1] -1.5% | [2] -25.1% | [3] -3.65% | [4] 16.8% | [5] -7.4% | [6] 2.55%

Cc1ccc(S(=O)(=O)N2N=C(c3ccccc3)CC2c2ccccc2)cc1 (configuration not stated)
active: [1] 83.1% | [2] 87.1% | [3] 88.4% | [4] 81% | [5] 82% | [6] 91%

CC1=COC(=O)c2ccccc2N1
inactive: [1] 15.3% | [2] 1.65% | [3] -7.1% | [4] 14.6% | [5] 6.05% | [6] 6%

O=C(CNc1ccc2c(=S)c3ccccc3[nH]c2c1)Nc1ccccc1-c1ccccc1NC(=O)CNc1ccc2c(=S)c3ccccc3[nH]c2c1
active: [1] 88.6% | [2] 92.5% | [3] 92.1% | [4] 90.8% | [5] 90.7% | [6] 85.9%
